# Screening data deposited in PubChem by National Center for Advancing Translational Sciences (NCATS).
# A selection: hits, their analogues and other compounds. The true share with any hit is near 9.2%.
# Rab9 promoter act: Rab9 promoter activation; Huh7 Rab9 promoter-luciferase reporter, luminescence, 24 h; hit rate 2.8% among 320,000; Potency, µM (titrated, usually from 9.22 µM), inactives show top-dose activation, negative = inhibition, actives largely listed as activators; note: % of control where 0% means no effect; nearly all actives have a fitted effect of over 60% in size
#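 Measured in stably transfected Huh7 cells bearing a Rab9 promoter–luciferase construct: 24 h compound treatment at 37 °C, followed by luminescence detection.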
# ELG1 genotox: genotoxicity induction in ELG1-luciferase HEK293T cells. hit rate 1.3% among 330,000. HEK293T ELG1-luciferase reporter, luminescence, 16 h. Potency, µM (top dose mostly 46 µM), without a hit: top-dose activity change, positive = activation, usual class: activators. AID 504466; note: % of control where 0% means no effect; nearly all actives have a fitted effect of over 60% in size
#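 HEK293T cells expressing luciferase-tagged ELG1 were exposed to compound or DMSO vehicle for 16 hr at 37 °C and 5% CO2. Luciferase activity was then measured with ONE-Glo after 30 min at room temperature.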
# NPC1 prom act: activates the NPC1 promoter. Huh7 NPC1 promoter luciferase reporter, 24 h. Potency, µM (doses to about 9.22 µM), for the others: top-dose activation, usual class: activators. hit rate 2.4% among 320,000; note: % of control where 0% means no effect; nearly all actives have a fitted effect of over 60% in size
#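 Luciferase expression driven by the NPC1 promoter was measured in stably transfected Huh7 cells after a 24 h compound incubation, using a luciferase reagent and a luminescence read.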
# ELG1 repair inh: blocks ELG1-dependent DNA repair in HEK293T cells; HEK293T ELG1-luciferase reporter, luminescence, 16 h; DNA damage induced by 5-fluorouridine; Potency, µM (series often up to 46.1 µM), for inactives: at the highest dose activity change, negative = inhibition, actives largely listed as inhibitors; hit rate 2.3% among 330,000; note: % is set by controls: 0 for no effect and ±100 for the full control effect; nearly all actives have a fitted effect of over 55% in size
#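 Overnight (16 hr) co-exposure of 2,000 cells/well to 5-fluorouridine and compound at 37 °C preceded detection. Luciferase was quantified via ONE-Glo luminescence; loss of signal denotes inhibition.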
# SMN2 splice enh: SMN2 splice variant enhancement | hit rate 2.8% among 210,000 | HEK293 SMN2-luciferase splicing reporter, luminescence, 30-36 h | Potency, µM (top dose mostly 46.1 µM), without a hit: at the top dose activity change, positive = activation, most hits filed as activators; note: % of control where 0% means no effect; nearly all actives have a fitted effect of over 55% in size
#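 HEK293 cells carry an SMN2 minigene-luciferase reporter in which exon 7 inclusion puts luciferase in frame. Cells were seeded at 2000 cells/well, attached for 10-12 hours, then exposed to compounds for 30-36 hours at 37C before ONE-Glo luminescence.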
# FLuc counter: firefly luciferase modulation, counter-screen for miR-21 project; purified FLuc, Km substrates, luminescence inhibition; Potency, µM (titrated, usually from 57.5 µM), for the others: top-dose activity change, negative = inhibition, usual class: inhibitors; hit rate 6.9% among 360,000; AID 588342;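 note: plate controls were vehicle for no effect and reference inhibitor for full effect; nearly all actives have a fitted effect of over 55% in size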
# Target sequence (P08659 whole entry, looked up): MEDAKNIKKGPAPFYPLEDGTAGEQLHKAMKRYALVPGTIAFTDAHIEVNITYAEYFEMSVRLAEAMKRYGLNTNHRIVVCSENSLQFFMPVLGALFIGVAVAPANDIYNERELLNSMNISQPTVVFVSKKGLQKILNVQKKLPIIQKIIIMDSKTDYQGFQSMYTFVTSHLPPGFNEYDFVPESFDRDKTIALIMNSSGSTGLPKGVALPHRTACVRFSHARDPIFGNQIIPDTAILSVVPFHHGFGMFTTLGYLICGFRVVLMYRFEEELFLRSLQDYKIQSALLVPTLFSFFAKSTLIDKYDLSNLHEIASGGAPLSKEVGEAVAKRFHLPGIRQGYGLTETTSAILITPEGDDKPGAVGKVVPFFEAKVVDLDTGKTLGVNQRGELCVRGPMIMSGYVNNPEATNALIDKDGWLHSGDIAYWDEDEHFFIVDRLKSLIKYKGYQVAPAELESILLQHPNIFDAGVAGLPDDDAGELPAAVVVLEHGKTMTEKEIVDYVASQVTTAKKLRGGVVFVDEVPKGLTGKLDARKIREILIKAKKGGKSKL
#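 Purified P. pyralis luciferase, 10 nM final, with Km-level 10 uM D-luciferin and 10 uM ATP in 50 mM Tris acetate pH 7.5, 10 mM Mg acetate, 0.01% Tween-20, 0.05% BSA; 6-point qHTS titration about 60 µM downward; luminescence read.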
# Starred values were filed as active, the others as inactive; ? = inconclusive; nt = no result given; [ ] = remark or other dose. Calls come from the whole dose curve; as a rule, active = well fitted curve in the direction sought with a large enough effect; inconclusive = small, poorly fitted or top-dose-only effect, or another doubt; inactive = no such curve, though single readings can be large; an effect the other way counts as inactive or inconclusive. Potency is the fitted concentration of half-maximal effect.
SMILES,Rab9 promoter act,ELG1 genotox,NPC1 prom act,ELG1 repair inh,SMN2 splice enh,FLuc counter
CCc1nn(CC(=O)N2CCN(Cc3ccc4c(c3)OCO4)CC2)c(=O)c2cc3occc3n12,-1%,-9%,-6%,21µM*,-57%,5%
COc1cccc(N2C(=O)NC(=O)/C(=C/c3ccc4c(c3)Cc3ccccc3-4)C2=O)c1,-3%,2%,1%,?,-16%,21µM*
C=CC(C)=O,nt,nt,nt,nt,-10%,nt
Cc1cccc(OCCCn2c(=O)oc3ccccc32)c1,18%,?,-2%,?,19%,?
CC(=O)[O-].CC(=O)[O-].O.O.[Cd+2],nt,nt,nt,nt,-51%,nt
COc1ccc(-c2nc3ccccc3c(=O)o2)cc1,?,?,?,?,11µM*,1.2µM*
O=C1NC(=S)N(c2ccccc2)C(=O)/C1=C/c1ccco1,-5%,2%,-4%,6%,nt,19µM*
O=C1N[C@@]2(CN3CCC2CC3)C(=O)N1CN(Cc1ccccc1)c1ccccc1,nt,nt,nt,nt,2%[9.22 µM],nt
COc1ccc(NC(=O)CSc2nc(-c3ccco3)cc(C(F)(F)F)n2)cc1OC,nt,nt,nt,nt,-48%,3%
CC1=C/C(=N\NC(=S)NCCc2ccccc2)CC(C)(C)C1,29%,13%,25%,?,?,21µM*
Cc1oc(/N=C/c2ccc3c(c2)OCO3)c(C#N)c1C,13%,?,-3%,?,0%,1.7µM*
Cc1cc(/C=C2/C(=O)NC(=O)N(Cc3ccco3)C2=O)c(C)n1-c1ccccc1,0%,6%,1%,11%,-28%,5.4µM*
CC(Cl)CCl (configuration not stated),nt,nt,nt,nt,9%,nt
c1nc(N2CC2)c2cnn([C@@H]3CCCCO3)c2n1,nt,nt,nt,nt,-11%[9.22 µM],nt
Cc1cccc(NP(=O)(Oc2ccccc2F)Oc2ccccc2F)c1,-1%,-8%,1%,18µM*,-7%[1.84 µM],4%
COc1ccc(CN2C(=O)NC(=O)/C(=C\c3cc(OC)c(OC)c(OC)c3)C2=O)cc1,0%,5%,1%,?,-42%,19µM*
O=C(c1ccc(F)cc1)C(Cc1ccccc1)N1CCCCC1 (configuration not stated),?,16%,16%,?,29%,19µM*
Cc1ccc2nc(N3CCC(C(=O)N4CCC5(CC4)OCCO5)CC3)sc2c1,?,0%,?,?,nt,12µM*
CN(C)C(=O)Oc1c(Cl)cc(Cl)c2ccccc12,12%,2%,-2%,0%,2%,0%
C[C@@]12Cc3cnc(-c4ccccc4)nc3C[C@@H]1CC[C@@H]1[C@H]3CC[C@@](C)(O)[C@]3(C)CC[C@@H]12,nt,nt,nt,nt,6%[9.22 µM],nt
Cl/C=C/CCl,nt,nt,nt,nt,-12%,nt
COC1CC(OC2CCC3(C)C(CCC4C3CCC3(C)C(C5=CC(=O)OC5)C(OC(C)=O)CC43O)C2)OC(C)C1OC1OC(COC2OC(CO)C(O)C(O)C2O)C(O)C(O)C1O (configuration not stated),-42%,-11%,-44%,2.9µM*,nt,-3%
CN(C)C(=O)Oc1ccc(-c2nnco2)cc1,-3%,-5%,1%,30%,-5%,-12%
NCCc1c[nH]c2ccc(OC(=O)C(=O)O)cc12,nt,nt,nt,nt,-30%[9.22 µM],nt
Cc1ccc(C(=O)COC(=O)c2cccc(NC(=O)c3ccc(Br)cc3)c2)cc1,nt,nt,nt,nt,?,1.2µM*
SMILES,Rab9 promoter act,ELG1 genotox,NPC1 prom act,ELG1 repair inh,SMN2 splice enh,FLuc counter
CCCCn1c(O)c(C(C)=NCc2cc(OC)cc(OC)c2)c(=O)[nH]c1=O,2%,-14%,0%,23µM*,-10%,-1%
COc1cc(C(=O)Nc2ccc(Br)cc2C(=O)c2ccccc2Cl)cc(OC)c1OC,-9%,1%,-6%,-18%,-17%,0%
ClC(Cl)=C(Cl)Cl,nt,nt,nt,nt,17%,nt
CCOc1cccc(N2C(=O)/C(=C/c3ccco3)C(=O)NC2=S)c1,-9%,4%,-1%,-2%,nt,21µM*
O=C(O)[C@@H]1[C@H](C(=O)O)[C@]2(Cl)C(Cl)=C(Cl)[C@@]1(Cl)C2(Cl)Cl,nt,nt,nt,nt,-64%[9.22 µM],nt
COC(=O)c1nc(-c2ccc3c(n2)C(=O)C(N)=C(OC)C3=O)c(N)c(-c2ccc(OC)c(OC)c2O)c1C,-35%,-13%,-33%,2.1µM*,nt,0%
O=C1NC(=O)N(Cc2ccc(F)cc2)C(=O)/C1=C\c1ccc(N2CCCC2)cc1,2%,11%,-4%,-12%,nt,?
CC(C)c1ccc(C(O)(C(=O)O)c2ccc(C(C)C)cc2)cc1,nt,nt,nt,nt,-10%[9.22 µM],nt
NNC(N)=S,nt,nt,nt,nt,-10%,nt
CC(=O)O[C@H](CC(=O)O)C[N+](C)(C)C,-5%,-10%,-6%,-6%,nt,-1%
Cn1cnc2cc(NC(=O)c3ccc(Cl)cc3)ccc21,2.8µM*,?,2.8µM*,?,11µM*,12µM*
Cc1cccc(Cn2cccc(C(=O)Nc3nc4ccccc4s3)c2=O)c1,nt,nt,nt,nt,nt,6µM*
Cc1cccc(N2C(=O)NC(=O)/C(=C/c3ccc(-c4ccc(C(=O)O)c(Cl)c4)o3)C2=O)c1,-2%,10%,-6%,10%,13%,6µM*
Cc1ccc(-c2nc3ccccc3c(=O)n2-c2ccncc2)cc1,10%,0%,-1%,-3%,-8%,-1%
C/C(=N\OC(=O)NC(C)C)c1sc(-c2ccccc2)nc1C,?,6%,4µM*,?,21%,?
C=C[C@H](Cc1ccccc1)N(Cc1ccccc1)S(=O)(=O)N(Cc1ccccc1)[C@H](C=C)Cc1ccccc1,nt,-1%,nt,?,nt,nt
O=C1NC(=O)N(c2ccc3c(c2)OCO3)C(=O)/C1=C\c1ccsc1,2%,-1%,-4%,-3%,nt,24µM*
Brc1ccc(-c2csc(N3CCCCC3)n2)cc1,5%,nt,1%,nt,nt,9.5µM*
Cc1ccc2nc(NC(=O)c3cccn(Cc4ccccc4F)c3=O)sc2c1,nt,nt,nt,nt,nt,6%
C=C(C=O)CC1CC(O)[C@]2(C)OC3CC4OC5C[C@]6(C)O[C@]7(C)CCC8OC9C[C@]%10(C)OC%11C(C)=CC(=O)OC%11CC%10OC9C[C@@H](C)C8OC7CC6O[C@]5(C)CC5OC5C4OC3CC2O1 (some centres not stated),-42%,-17%,-39%,4.1µM*,nt,0%
